Results: PubChem BioAssay (EPA / NIEHS)
More than one record can exist for a structure, and the calls need not agree. The source made the active and inactive calls. The calls were made as follows: active = hit-call score of the fitted dose curve at least 0.9, where 1 is the maximum; inactive = score below 0.9.

What follows are molecules tested on CYP3A5 (gene 1577) (assay: LTEA_HepaRG_CYP3A5: Life Technologies and Expression Analysis (LTEA) Assay for CYP3A5 using HepaRG (AID 2283493)). Conditions: mRNA level, 48 h; actives raise or lower the signal.
Description: LTEA_HepaRG is a cell based, multiplexed-readout assay that uses HepaRG, a human liver cell line, with measurements taken at 48 hours after chemical dosing on a 96-well plate.LTEA_HepaRG_CYP3A5 is one of 102 assay component(s) measured in the LTEA HepaRG cell culture assay. It is a marker of NR mediated metabolism.Data from the assay component LTEA_HepaRG_CYP3A5 was analyzed into 1 endpoint. This assay endpoint, LTEA_HepaRG_CYP3A5, was analyzed with bidirectional fitting relative to DMSO as the negative control and baseline of activity. Using a type of inducible reporter, measures of mRNA induction for gain or loss-of-signal activity can be used to understand regulation of transcription factor activity. To generalize the intended target to other relatable targets, this assay endpoint is annotated to the cyp intended target family, where the subfamily is xenobiotic metabolism.
A total of 1060 chemcials from the ToxCast library were tested in eight-point concentration-response experiments. Cell culture and cytotoxicity assays were conducted at Thermo Fisher Scientific's Custom Services facility (Madison, WI). A single lot of human HepaRG cells (Thermo Fisher Scientific, Frederick, MD) was used for the cell culture experiments. 96-well format collagen type I coated plates of human HepaRG cells were prepared using established methods. Briefly, cryopreserved HepaRG cells were thawed, plated at a density of approximately 100,000 cells/well in HepaRG Thaw, Plate, and General Purpose media (HPRG770, Thermo Fisher Scientific), and incubated for 48 hours. 0.5% DMSO was selected as vehicle control to balance the requisite need of DMSO in HepaRG cultures to maintain differentiation (for example, baseline metabolism, proportions of hepatocytes vs. cholangiocytes), while enabling further hepatic receptor pathway activation (for example, PXR and CAR) in response to chemical exposure. 48 hours after plating, the culture medium was replaced with HepaRG Serum-Free Incudtion Media. Cells were exposed to each test chemical in duplicate and maintained in CO2 incubators for another 48 hours. Chemical plates were thawed to room temperature and 200x concentrations of treatment groups were prepared. 8-point conentration-reponse curves were made with the highest exposure at 100 uM, followed by half-log dilutions, all in 0.5% DMSO. Each test plate contained variouse controls, induction positive controls (1mM phenobarbital), cytotoxicity positive controls ([…] aflatoxin B1), vehicle controls (0.5% DMSO), and total lysis controls (0.5% DMSO). Cell morphology images were taken using an Essen IncuCyte FLR automated microscope, with six 96-well plates imaged in about 24 minutes. Images were captured and exported and JPEG files. Spent culture media was transfered to black-well plates for the LDH assay, and remaining media was sorted at -80 C for later use. Cells were treated with RLT buffer and frozen until shipped for gene expression analysis. Total RNA was isolated from the cell suspension in 75 uL of Buffer RLT (Qiagen, Germantown, MD 20874) by Quintiles/Expression Analysis (Durham, NC) using a custom isolation procedure. Total RNA from each plate well was transferred to a preamplification plate. Fluidigm's 96.96 Dynamic ArrayTM (Fluidigm, Amsterdam, the Netherlands) technology was used for gene expression analyses by quantitative reverse transcription polymerase chain reaction (qRT-PCR, performed by Quintiles/Expression Analysis, Durham, NC)89. Standard TaqManTM Assays (Applied Biosystems/ThermoFisher Scientific, Foster City, CA) were used to assess the expression of 93 genes selected based on their selectivity and sensitivity to important hepatic receptors known to be modulated by environmental chemicals; importance in human hepatocyte functionality; and hepatotoxicity. […]

| Structure (SMILES) | outcome | AC50 |
| --- | --- | --- |
| COP(=O)(OC)OC=C(Cl)Cl | inactive | – |
| C#CCN1C(=O)COc2cc(F)c(N3C(=O)C4=C(CCCC4)C3=O)cc21 | inactive | – |
| COc1nn(CSP(=S)(OC)OC)c(=O)s1 | inactive | – |
| CC1(C)C(C=C(Cl)Cl)C1C(=O)OC(C#N)c1ccc(F)c(Oc2ccccc2)c1 (stereo not given) | inactive | – |
| O=C1c2ccccc2C(=O)N1SC(Cl)(Cl)Cl | inactive | – |
| Oc1ccc(Cl)cc1Cc1ccccc1 | inactive | 50.5 µM (active) |
| O=C(O)C(F)(F)C(F)(F)C(F)(F)C(F)(F)C(F)(F)C(F)(F)C(F)(F)F | inactive | – |
| CCN(CC)C(=O)SCc1ccc(Cl)cc1 | inactive | – |
| CCCN(CCOc1c(Cl)cc(Cl)cc1Cl)C(=O)n1ccnc1 | inactive | – |
| CC(C)N(C(=O)COc1nnc(C(F)(F)F)s1)c1ccc(F)cc1 | inactive | – |
| O=S1OCC2C(CO1)C1(Cl)C(Cl)=C(Cl)C2(Cl)C1(Cl)Cl (stereo not given) | inactive | – |
| CC1(c2ccc(Oc3ccccc3)cc2)OC(=O)N(Nc2ccccc2)C1=O (stereo not given) | – | 90.2 µM (active) |
| O=[N+]([O-])c1c(Cl)c(Cl)c(Cl)c(Cl)c1Cl | inactive | – |
| CC(C)OC(=O)Nc1cccc(Cl)c1 | inactive | – |
| O=S(=O)(O)C(F)(F)C(F)(F)C(F)(F)C(F)(F)C(F)(F)C(F)(F)C(F)(F)C(F)(F)F | inactive | – |
| CCC(C)(NC(=O)c1cc(Cl)c(C)c(Cl)c1)C(=O)CCl (stereo not given) | – | 89.6 µM (active) |
| N#CN | inactive | – |
| CC(C)(C)C(O)C(Oc1ccc(Cl)cc1)n1cncn1 (stereo not given) | inactive | – |
| CC(C)(C)C(O)/C(=C\c1ccc(Cl)cc1Cl)n1cncn1 (stereo not given) | inactive | – |

| Structure (SMILES) | outcome | AC50 |
| --- | --- | --- |
| C[C@H]1[C@H](c2ccc(Cl)cc2)SC(=O)N1C(=O)NC1CCCCC1 | inactive | – |
| O=C(NC(=O)c1c(F)cccc1F)Nc1ccc(OC(F)(F)C(F)OC(F)(F)F)c(Cl)c1 (stereo not given) | inactive | – |
| O=[N+]([O-])/N=C1\NCCN1Cc1ccc(Cl)nc1 | inactive | – |
| ClC1C(Cl)C(Cl)C(Cl)C(Cl)C1Cl (stereo not given) | inactive | – |
| CNC(=O)/C=C(\C)OP(=O)(OC)OC | inactive | – |
| N#Cc1c(Cl)c(Cl)c(Cl)c(C#N)c1Cl | inactive | – |
| CNC(=O)Oc1cccc(N=CN(C)C)c1 | inactive | – |
| CC[C@H](C)[C@H]1O[C@]2(C=C[C@@H]1C)C[C@@H]1C[C@@H](C/C=C(\C)[C@@H](O[C@H]3C[C@H](OC)[C@@H](O[C@H]4C[C@H](OC)[C@@H](O)[C@H](C)O4)[C@H](C)O3)[C@@H](C)/C=C/C=C3\CO[C@@H]4[C@H](O)C(C)=C[C@@H](C(=O)O1)[C@]34O)O2 (tested in a mixture with another compound) | – | 6 µM (active) |
| Clc1ccccc1-c1nnc(-c2ccccc2Cl)nn1 | inactive | – |
| Oc1cc(Cl)ccc1Oc1ccc(Cl)cc1Cl | inactive | 51 µM (active) |
| Cc1[nH]c(=O)n(C(C)(C)C)c(=O)c1Cl | inactive | – |
| COP(=S)(OC)Oc1ccc(SC)c(C)c1 | inactive | – |
| CCC(C)Nc1c([N+](=O)[O-])cc(C(C)(C)C)cc1[N+](=O)[O-] (stereo not given) | inactive | – |
| CCC(C)(C)C(=O)OC1=C(c2ccc(Cl)cc2Cl)C(=O)OC12CCCCC2 | inactive | – |
| CNC(=O)CSP(=S)(OC)OC | inactive | – |
| OCCOc1ccccc1 | inactive | – |
| CCCN(CCC)c1c([N+](=O)[O-])cc(C(F)(F)F)cc1[N+](=O)[O-] | inactive | – |
| O=C(O)COc1ccc(Cl)cc1Cl | inactive | – |
| CCOC1Oc2ccc(OS(C)(=O)=O)cc2C1(C)C (stereo not given) | – | 75.2 µM (active) |
